Reference: publication PMC9911399, “Two distinct binding modes provide the RNA-binding protein RbFox with extraordinary sequence specificity”
Residue numbers refer to the chain shown, from its start. The full ranking holds about 16,000 sequences; the median of “ka relative to ugcaugu” is about 0.0091, and the highest 2% start at about 0.032. The sample as a whole holds a higher share of the highest values than the screen did.

T1: RBFOX1 RRM (Homo sapiens, UniProt Q9NWB1 109-208)
T1 sequence: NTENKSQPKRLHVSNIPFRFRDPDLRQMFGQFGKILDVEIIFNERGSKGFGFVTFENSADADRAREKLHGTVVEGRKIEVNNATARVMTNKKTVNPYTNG

B1: UGUUGCG (DNA:RNA)
RNA: GGGAGACCGGAAUUCAGAUUGUCCUGUUGCGUUAAAUCCCGUCGUAGCCACCA
DNA 1: CAATCTGAATTCCGGTCTCCC
DNA 2: TGGTGGCTACGACGGGATT
B2: UGCGUUG (DNA:RNA)
RNA: B1 RNA with U27C, U28G, G29U, C30U
DNA 1: CAATCTGAATTCCGGTCTCCC
DNA 2: TGGTGGCTACGACGGGATT
B3: CGUUGCG (DNA:RNA)
RNA: B1 RNA with U25C
DNA 1: CAATCTGAATTCCGGTCTCCC
DNA 2: TGGTGGCTACGACGGGATT
B4: AAUGGAA (DNA:RNA)
RNA: B1 RNA with U25A, G26A, U28G, C30A, G31A
DNA 1: CAATCTGAATTCCGGTCTCCC
DNA 2: TGGTGGCTACGACGGGATT
B5: GUGCUCC (DNA:RNA)
RNA: B1 RNA with U25G, G26U, U27G, U28C, G29U, G31C
DNA 1: CAATCTGAATTCCGGTCTCCC
DNA 2: TGGTGGCTACGACGGGATT
B6: UGGCCCG (DNA:RNA)
RNA: B1 RNA with U27G, U28C, G29C
DNA 1: CAATCTGAATTCCGGTCTCCC
DNA 2: TGGTGGCTACGACGGGATT
B7: UGGCUCG (DNA:RNA)
RNA: B1 RNA with U27G, U28C, G29U
DNA 1: CAATCTGAATTCCGGTCTCCC
DNA 2: TGGTGGCTACGACGGGATT
B8: GUGCUCG (DNA:RNA)
RNA: B1 RNA with U25G, G26U, U27G, U28C, G29U
DNA 1: CAATCTGAATTCCGGTCTCCC
DNA 2: TGGTGGCTACGACGGGATT
B9: UGCUCCG (DNA:RNA)
RNA: B1 RNA with U27C, G29C
DNA 1: CAATCTGAATTCCGGTCTCCC
DNA 2: TGGTGGCTACGACGGGATT
B10: UGCUCCC (DNA:RNA)
RNA: B1 RNA with U27C, G29C, G31C
DNA 1: CAATCTGAATTCCGGTCTCCC
DNA 2: TGGTGGCTACGACGGGATT
B11: GUGCUCU (DNA:RNA)
RNA: B1 RNA with U25G, G26U, U27G, U28C, G29U, G31U
DNA 1: CAATCTGAATTCCGGTCTCCC
DNA 2: TGGTGGCTACGACGGGATT
B12: CGUGCUC (DNA:RNA)
RNA: B1 RNA with U25C, U28G, G29C, C30U, G31C
DNA 1: CAATCTGAATTCCGGTCTCCC
DNA 2: TGGTGGCTACGACGGGATT
B13: UGGCUCC (DNA:RNA)
RNA: B1 RNA with U27G, U28C, G29U, G31C
DNA 1: CAATCTGAATTCCGGTCTCCC
DNA 2: TGGTGGCTACGACGGGATT
B14: CGCUACC (DNA:RNA)
RNA: B1 RNA with U25C, U27C, G29A, G31C
DNA 1: CAATCTGAATTCCGGTCTCCC
DNA 2: TGGTGGCTACGACGGGATT
B15: AGAGCCU (DNA:RNA)
RNA: B1 RNA with U25A, U27A, U28G, G29C, G31U
DNA 1: CAATCTGAATTCCGGTCTCCC
DNA 2: TGGTGGCTACGACGGGATT
B16: UAUGCGC (DNA:RNA)
RNA: B1 RNA with G26A, U28G, G29C, C30G, G31C
DNA 1: CAATCTGAATTCCGGTCTCCC
DNA 2: TGGTGGCTACGACGGGATT
B17: CUUCGUU (DNA:RNA)
RNA: B1 RNA with U25C, G26U, U28C, C30U, G31U
DNA 1: CAATCTGAATTCCGGTCTCCC
DNA 2: TGGTGGCTACGACGGGATT
B18: UCCGGCC (DNA:RNA)
RNA: B1 RNA with G26C, U27C, U28G, G31C
DNA 1: CAATCTGAATTCCGGTCTCCC
DNA 2: TGGTGGCTACGACGGGATT
B19: UUACUUG (DNA:RNA)
RNA: B1 RNA with G26U, U27A, U28C, G29U, C30U
DNA 1: CAATCTGAATTCCGGTCTCCC
DNA 2: TGGTGGCTACGACGGGATT
B20: GAGUGAG (DNA:RNA)
RNA: B1 RNA with U25G, G26A, U27G, C30A
DNA 1: CAATCTGAATTCCGGTCTCCC
DNA 2: TGGTGGCTACGACGGGATT
B21: CAGGUUU (DNA:RNA)
RNA: GGGAGACCGGAAUUCAGAUUGUCCCAGGUUUUUAAAUCCCGUCGUAGCCACCA
DNA 1: CAATCTGAATTCCGGTCTCCC
DNA 2: TGGTGGCTACGACGGGATT
B22: CGCCAGG (DNA:RNA)
RNA: B1 RNA with U25C, U27C, U28C, G29A, C30G
DNA 1: CAATCTGAATTCCGGTCTCCC
DNA 2: TGGTGGCTACGACGGGATT
B23: CGGAAGC (DNA:RNA)
RNA: B21 RNA with A26G, G28A, U29A, U30G, U31C
DNA 1: CAATCTGAATTCCGGTCTCCC
DNA 2: TGGTGGCTACGACGGGATT
B24: GGAGCUU (DNA:RNA)
RNA: B21 RNA with C25G, A26G, G27A, U29C
DNA 1: CAATCTGAATTCCGGTCTCCC
DNA 2: TGGTGGCTACGACGGGATT
B25: GGGAGCU (DNA:RNA)
RNA: B1 RNA with U25G, U27G, U28A, G31U
DNA 1: CAATCTGAATTCCGGTCTCCC
DNA 2: TGGTGGCTACGACGGGATT
B26: CGGAACU (DNA:RNA)
RNA: B21 RNA with A26G, G28A, U29A, U30C
DNA 1: CAATCTGAATTCCGGTCTCCC
DNA 2: TGGTGGCTACGACGGGATT
B27: GGGAAGC (DNA:RNA)
RNA: B21 RNA with C25G, A26G, G28A, U29A, U30G, U31C
DNA 1: CAATCTGAATTCCGGTCTCCC
DNA 2: TGGTGGCTACGACGGGATT
B28: CGGAGCU (DNA:RNA)
RNA: B21 RNA with A26G, G28A, U29G, U30C
DNA 1: CAATCTGAATTCCGGTCTCCC
DNA 2: TGGTGGCTACGACGGGATT
B29: GGAGAGC (DNA:RNA)
RNA: B21 RNA with C25G, A26G, G27A, U29A, U30G, U31C
DNA 1: CAATCTGAATTCCGGTCTCCC
DNA 2: TGGTGGCTACGACGGGATT
B30: CGGGAGC (DNA:RNA)
RNA: B21 RNA with A26G, U29A, U30G, U31C
DNA 1: CAATCTGAATTCCGGTCTCCC
DNA 2: TGGTGGCTACGACGGGATT
B31: GGAACUU (DNA:RNA)
RNA: B21 RNA with C25G, A26G, G27A, G28A, U29C
DNA 1: CAATCTGAATTCCGGTCTCCC
DNA 2: TGGTGGCTACGACGGGATT
B32: GGAAGCU (DNA:RNA)
RNA: B1 RNA with U25G, U27A, U28A, G31U
DNA 1: CAATCTGAATTCCGGTCTCCC
DNA 2: TGGTGGCTACGACGGGATT
B33: GGGGAGC (DNA:RNA)
RNA: B21 RNA with C25G, A26G, U29A, U30G, U31C
DNA 1: CAATCTGAATTCCGGTCTCCC
DNA 2: TGGTGGCTACGACGGGATT
B34: GGGAACU (DNA:RNA)
RNA: B21 RNA with C25G, A26G, G28A, U29A, U30C
DNA 1: CAATCTGAATTCCGGTCTCCC
DNA 2: TGGTGGCTACGACGGGATT

molecular target: T1, RBFOX1 RRM; experiment: EMSA; HiTS-Eq, 1 nM pool, 10 min; buffer printed only for the single-RNA assays: 10 mM Tris pH 7.5, 150 mM NaCl, 3.4 mM EDTA, 0.001% NP-40, 30 C; conditions: tags: His6 N-terminal (pET28a); label: 5' 32P
In short: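 A pool of RNA with 7 randomized nucleotides, 5′-radiolabelled and with DNA-annealed flanks, was equilibrated at 1 nM for 10 min in 50 µL with purified RbFox RRM, wild type or mutant, across increasing protein concentrations. Free RNA was separated by 8% native PAGE, excised, reverse-transcribed, barcoded by PCR and sequenced. Relative association constants were obtained from read-count changes of each RNA species versus the control reaction and normalised to the cognate motif.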

Row | Binder | binding signal
1 | B1 | 0.0326 KA relative to UGCAUGU
2 | B2 | 0.0296 KA relative to UGCAUGU
3 | B3 | 0.0173 KA relative to UGCAUGU
4 | B4 | 0.00264 KA relative to UGCAUGU
5 | B5 | 0.0357 KA relative to UGCAUGU
6 | B6 | 0.0217 KA relative to UGCAUGU
7 | B7 | 0.0396 KA relative to UGCAUGU
8 | B8 | 0.0432 KA relative to UGCAUGU
9 | B9 | 0.0132 KA relative to UGCAUGU
10 | B10 | 0.00242 KA relative to UGCAUGU
11 | B11 | 0.0226 KA relative to UGCAUGU
12 | B12 | 0.0133 KA relative to UGCAUGU
13 | B13 | 0.00985 KA relative to UGCAUGU
14 | B14 | 0.00834 KA relative to UGCAUGU
15 | B15 | 0.00804 KA relative to UGCAUGU
16 | B16 | 0.0181 KA relative to UGCAUGU
17 | B17 | 0.0135 KA relative to UGCAUGU

Row | Binder | binding signal
18 | B18 | 0.00966 KA relative to UGCAUGU
19 | B19 | 0.0182 KA relative to UGCAUGU
20 | B20 | 0.0102 KA relative to UGCAUGU
21 | B21 | 0.0116 KA relative to UGCAUGU
22 | B22 | 0.0105 KA relative to UGCAUGU
23 | B23 | 0.0209 KA relative to UGCAUGU
24 | B24 | 0.0232 KA relative to UGCAUGU
25 | B25 | 0.035 KA relative to UGCAUGU
26 | B26 | 0.0254 KA relative to UGCAUGU
27 | B27 | 0.036 KA relative to UGCAUGU
28 | B28 | 0.0245 KA relative to UGCAUGU
29 | B29 | 0.0169 KA relative to UGCAUGU
30 | B30 | 0.0286 KA relative to UGCAUGU
31 | B31 | 0.0138 KA relative to UGCAUGU
32 | B32 | 0.0135 KA relative to UGCAUGU
33 | B33 | 0.0326 KA relative to UGCAUGU
34 | B34 | 0.0404 KA relative to UGCAUGU
